Test results from PubChem BioAssay (Tox21).
Results filed as inconclusive are left out. Where a call stands in place of a potency, no number is given. Values without a mark were called inactive. Calls of active or inactive are those of the source. Calls follow the shape of the full dose curve.

assay: p53 small molecule agonists, cell-based qHTS assay with human liver microsomes: qHTS cell viability counter screen (AID 1963579); conditions: p53RE-bla HCT-116 viability, ATP luminescence, 16 h, HLM; series mostly up to 66 µM; also: nearly all actives have a fitted effect of over 45% in size
Summary of the method: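 After the 460/530 nm beta-lactamase read, CellTiter-Glo was added to the same wells and luminescence measured after 30 min at room temperature, giving viability of p53RE-bla cells treated 16 h with compounds plus microsomes and NADPH.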
Potency is read from the fitted curve at half-maximal effect.

SMILES	Potency	activity change, negative = cytotoxicity
CC1(c2ccc(Oc3ccccc3)cc2)OC(=O)N(Nc2ccccc2)C1=O (stereo not given)	inactive	
Oc1cc(Cl)cc(Cl)c1	inactive	
COc1ccc(C(c2ccc(OC)cc2)C(Cl)(Cl)Cl)cc1	inactive	
CC(C)N(C(=O)COc1nnc(C(F)(F)F)s1)c1ccc(F)cc1	inactive	
Oc1cccc(Cl)c1	inactive	
CCOP(=S)(OCC)Oc1ccc(S(C)=O)cc1 (stereo not given)	inactive	
O=c1[nH]c2ccccc2o1	inactive	
C=C(C)[C@H]1CN[C@H](C(=O)O)[C@H]1CC(=O)O	inactive	
Oc1ccc(C2(c3ccc(O)cc3)c3ccccc3-c3ccccc32)cc1	32.4 µM (active)	
C[C@@H](N)[C@@H](O)c1ccccc1	inactive	
CC(C)(Cl)[N+](=O)[O-]	inactive	
CC[C@H](C)[C@H]1O[C@]2(C=C[C@@H]1C)C[C@@H]1C[C@@H](C/C=C(\C)[C@@H](O[C@H]3C[C@H](OC)[C@@H](O[C@H]4C[C@H](OC)[C@@H](O)[C@H](C)O4)[C@H](C)O3)[C@@H](C)/C=C/C=C3\CO[C@@H]4[C@H](O)C(C)=C[C@@H](C(=O)O1)[C@]34O)O2	inactive	
Cc1ccc2nc3sc(=O)sc3nc2c1		4.93% [at 13.5 µM]
CC1(C)CN=C(NN=C(/C=C/c2ccc(C(F)(F)F)cc2)/C=C/c2ccc(C(F)(F)F)cc2)NC1	inactive	
O=[N+]([O-])c1c(Cl)c(Cl)cc(Cl)c1Cl	inactive	
CCCCCCCCCCCCN(C)C	inactive	
CCCCN(CCCC)C(=S)[S-].CCCCN(CCCC)C(=S)[S-].[Zn+2]	inactive	
CCN(CC)C(=S)[S-].CCN(CC)C(=S)[S-].[Zn+2]	3.21 µM (active)	
CS(=O)(=O)c1ccc(C(=O)C2C(=O)CCCC2=O)c(Cl)c1COCC(F)(F)F	inactive	
CC[C@@H](CO)NC(=O)[C@@H]1C=C2c3cccc4c3c(cn4C)C[C@H]2N(C)C1	inactive	
CCOP(=O)(OCC)Oc1cc(C)nc(C(C)C)n1	inactive	
CCOP(=S)(OCC)Oc1cc(C)nc(N(CC)CC)n1	inactive	
CNP(=O)(OC)Oc1ccc(C(C)(C)C)cc1Cl (stereo not given)	inactive	
O=C1C(=O)c2cccc3cccc1c23	inactive	
COC(=O)c1ccccc1S(=O)(=O)NC(=O)Nc1nc(C)nc(OC)n1	inactive	
c1csc(-c2ccc(-c3cccs3)s2)c1	inactive	
CCOP(=S)(S)OCC	inactive	
CC(C)[C@H](C(=O)O[C@H](C#N)c1cccc(Oc2ccccc2)c1)c1ccc(Cl)cc1	inactive	
O=[N+]([O-])c1cccc2cccnc12	inactive	
CCCCC(CC)COC(=O)OOC(C)(C)C (stereo not given)	inactive	
